Results on eleven molecules are retold here after PubChem BioAssay (NCATS).

Inconclusive results are not listed. Calls of active or inactive are those of the source. Calls come from the whole dose curve; as a rule, active = well fitted curve in the direction sought with a large enough effect; inconclusive = small, poorly fitted or top-dose-only effect, or another doubt; inactive = no such curve, though single readings can be large; an effect the other way counts as inactive or inconclusive.

Assay [1] can be described thus: qHTS of pediatric cancer cell lines to identify multiple opportunities for drug repurposing: Confirmatory screen for RD cells (AID 1347124).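 Note: cells exposed to compound for 48 h before viability readout; nearly all actives have a fitted effect of over 65% in size.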 Note: potency is the fitted concentration of half-maximal effect. The method, boiled down: (§1)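 Viability after 48 h compound treatment at 37C, 500-1,000 cells/well, read as ATP luminescence with CellTiter-Glo. Primary screens used 11-point (MIPE, 0.78 nM-46 µM) or 8-point (NPC, 0.59 nM-46 µM) final concentrations; follow-up screens used 11-point dilutions.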
For orientation: In qHTS, concentration-response curves come from the screen itself.

A short description of assay [2]: qHTS of pediatric cancer cell lines to identify multiple opportunities for drug repurposing: Confirmatory screen for Rh18 cells (AID 1347125). Note: nearly all actives have a fitted effect of over 55% in size. The method, boiled down: as §1
Assay [3] can be described thus: qHTS of pediatric cancer cell lines to identify multiple opportunities for drug repurposing: Confirmatory screen for Rh30 cells (AID 1347126). Note: nearly all actives have a fitted effect of over 55% in size. The method, boiled down: as §1
Assay [4] is described as follows: qHTS of pediatric cancer cell lines to identify multiple opportunities for drug repurposing: Confirmatory screen for OHS-50 cells (AID 1347128).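 Note: compound exposure lasted 48 h at 37 degrees C; nearly all actives have a fitted effect of over 55% in size.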 Note: potency is the fitted concentration of half-maximal effect. The method, boiled down:
as §1

Assay [5] in a line: qHTS of pediatric cancer cell lines to identify multiple opportunities for drug repurposing: Confirmatory screen for SK-N-SH cells (AID 1347129).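 Note: cells exposed to compound for 48 h before viability read; nearly all actives have a fitted effect of over 60% in size.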 The method, boiled down:
as §1

Assay [6] concerns Zika virus NS2B-NS3 protease. Put plainly: Primary screen GU AMC qHTS for Zika virus inhibitors (AID 1347154). Note: nearly all actives have a fitted effect of over 70% in size. The method, boiled down:
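Unlinked Zika NS2B hydrophilic domain–NS3 protease complex at 25 nM in 10 mM Tris-HCl pH 8.0, 0.01% Tween 20, with an AMC peptide substrate. Fluorescence change (340/450 nm) over 15 min at room temperature, normalized to controls, fitted to 4-parameter Hill.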

In assay [7] the test system is Zika virus NS2B-NS3 protease (unlinked complex). Briefly: Primary screen GU Rhodamine qHTS for Zika virus inhibitors: Unlinked NS2B-NS3 protease assay (AID 1347159). Note: nearly all actives have a fitted effect of over 60% in size. The method, boiled down:
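Noncovalent NS2B hydrophilic domain–NS3 protease domain complex (25 nM) preincubated 15 min at room temperature with compounds (up to 114 microM) in 10 mM Tris-HCl pH 8.0, 0.01% Tween 20; 1.5 microM Rhodamine110 substrate added, fluorescence change over 15 min fitted to Hill equation.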

In assay [8] the test system is Zika virus NS2B-NS3 protease (linked construct). Put plainly: Primary screen NINDS Rhodamine qHTS for Zika virus inhibitors (AID 1347160). Note: nearly all actives have a fitted effect of over 55% in size. The method, boiled down: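 Purified linked NS2B-NS3 protease (NS2B hydrophilic domain joined to NS3 protease by flexible linker), 25 nM in 10 mM Tris-HCl pH 8.0, 0.01% Tween 20. Compounds titrated, 15 min preincubation at room temperature; 1.5 microM Rhodamine110 substrate, FITC fluorescence change over 15 min.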

Assay [9] is described as follows: qHTS of pediatric cancer cell lines to identify multiple opportunities for drug repurposing: Confirmatory screen for Rh41 cells (AID 1347123).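 Note: potency is the fitted concentration of half-maximal effect; 48 h compound exposure; nearly all actives have a fitted effect of over 60% in size.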 The method, boiled down:
as §1

Assay [10] addresses N-terminal Xaa-Pro-Lys N-methyltransferase 1 (Homo sapiens) (UniProt Q9BV86). Put plainly: qHTS Assay for Inhibitors of N-terminal methyltransferase 1 (NTMT1): LOPAC validation of the NTMT1 SAHH-coupled ThioGlo3 Assay (AID 1347143).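 Note: SAH from peptide methylation measured as thiol fluorescence via SAHH coupling and ThioGlo3; nearly all actives have a fitted effect of over 70% in size.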 Note: potency is the fitted concentration of half-maximal effect. The method, boiled down:
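Recombinant human NTMT1 (125nM) was pre-incubated 1 min at room temperature with compounds over a concentration range, then a mix of 100uM SAM, 10uM SAHH and 15uM ThioGlo3 (concentrations in added reagent) was added. ThioGlo3 fluorescence (ex 340/em 450nm) after 30 min was normalized to the initial reading.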

Assay [11] concerns Zika virus NS2B-NS3 protease (unlinked). Put plainly: Optimization of GU AMC qHTS for Zika virus inhibitors: Unlinked NS2B-NS3 protease assay (AID 1347151). Note: series mostly up to about 52 µM; nearly all actives have a fitted effect of over 80% in size. The method, boiled down: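 In this qHTS, compounds acted on 25 nM unlinked Zika NS2B–NS3 in pH 8.0 Tris/Tween buffer. Cleavage of an AMC peptide ran 15 min at room temperature, to about 20% conversion.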
Assay [12] deals with Lysine-specific demethylase 5B (Homo sapiens) (UniProt Q9UGL1). Briefly: Optimization screen for KDM5B Histone Demethylases FDH coupled qHTS against the LOPAC library (AID 1347166). The method, boiled down:
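KDM5BDeltaAP (200nM final) preincubated 10 min with compound, then 12.5uM H3K4Me3, 25uM a-ketoglutarate, ascorbate, Fe(II), NAD+ and FDH added; 50mM HEPES pH 7.5, 0.01% Tween-20. NADH fluorescence (340/450 nm) change over 30 min, room temperature.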

N-terminal Xaa-Pro-Lys N-methyltransferase 1 (Homo sapiens), sequence (Q9BV86 whole entry, looked up): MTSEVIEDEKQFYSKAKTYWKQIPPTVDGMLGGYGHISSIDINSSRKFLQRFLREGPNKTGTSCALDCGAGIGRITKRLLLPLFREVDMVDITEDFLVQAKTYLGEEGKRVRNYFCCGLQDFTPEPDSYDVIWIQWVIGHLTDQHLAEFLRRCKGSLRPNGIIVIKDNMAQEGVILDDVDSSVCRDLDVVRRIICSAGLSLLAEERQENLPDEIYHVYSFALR
Lysine-specific demethylase 5B (Homo sapiens), sequence (Q9UGL1 whole entry, looked up): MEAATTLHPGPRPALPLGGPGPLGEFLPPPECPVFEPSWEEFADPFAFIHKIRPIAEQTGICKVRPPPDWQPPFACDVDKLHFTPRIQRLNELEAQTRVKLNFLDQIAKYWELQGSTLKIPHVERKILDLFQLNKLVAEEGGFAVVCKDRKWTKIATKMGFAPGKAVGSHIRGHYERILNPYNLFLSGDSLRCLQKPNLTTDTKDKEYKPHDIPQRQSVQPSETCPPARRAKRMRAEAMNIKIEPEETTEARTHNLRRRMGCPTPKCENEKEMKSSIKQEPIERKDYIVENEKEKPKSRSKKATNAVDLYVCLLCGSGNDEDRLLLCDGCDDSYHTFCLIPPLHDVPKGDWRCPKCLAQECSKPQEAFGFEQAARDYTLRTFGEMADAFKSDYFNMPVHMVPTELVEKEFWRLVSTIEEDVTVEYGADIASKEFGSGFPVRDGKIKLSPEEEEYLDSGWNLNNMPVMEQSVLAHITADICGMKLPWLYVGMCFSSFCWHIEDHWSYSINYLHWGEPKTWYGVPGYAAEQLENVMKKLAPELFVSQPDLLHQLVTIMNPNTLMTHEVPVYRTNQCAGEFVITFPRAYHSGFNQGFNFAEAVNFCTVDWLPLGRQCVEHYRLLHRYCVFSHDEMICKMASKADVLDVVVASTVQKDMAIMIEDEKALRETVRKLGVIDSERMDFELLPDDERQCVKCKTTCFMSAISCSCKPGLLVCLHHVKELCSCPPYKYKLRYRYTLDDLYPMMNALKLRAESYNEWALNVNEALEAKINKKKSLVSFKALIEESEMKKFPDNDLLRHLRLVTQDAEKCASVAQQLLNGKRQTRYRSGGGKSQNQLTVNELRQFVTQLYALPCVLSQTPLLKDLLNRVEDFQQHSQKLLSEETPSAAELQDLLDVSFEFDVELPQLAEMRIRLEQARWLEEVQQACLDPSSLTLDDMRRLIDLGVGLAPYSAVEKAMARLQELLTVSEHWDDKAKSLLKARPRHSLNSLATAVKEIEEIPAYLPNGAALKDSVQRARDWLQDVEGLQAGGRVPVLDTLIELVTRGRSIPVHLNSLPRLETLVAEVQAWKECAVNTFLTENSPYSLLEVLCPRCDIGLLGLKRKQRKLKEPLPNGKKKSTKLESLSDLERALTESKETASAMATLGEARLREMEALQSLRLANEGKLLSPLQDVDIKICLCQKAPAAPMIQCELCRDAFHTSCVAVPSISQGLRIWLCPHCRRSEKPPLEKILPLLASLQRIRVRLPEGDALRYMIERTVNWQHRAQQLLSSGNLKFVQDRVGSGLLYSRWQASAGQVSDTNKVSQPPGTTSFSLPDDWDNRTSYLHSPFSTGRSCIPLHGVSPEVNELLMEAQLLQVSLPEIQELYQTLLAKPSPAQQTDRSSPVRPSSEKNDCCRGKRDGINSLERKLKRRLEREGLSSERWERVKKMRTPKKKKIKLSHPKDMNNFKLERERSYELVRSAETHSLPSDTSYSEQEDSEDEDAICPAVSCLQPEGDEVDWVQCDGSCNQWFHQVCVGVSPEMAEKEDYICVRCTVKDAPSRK

Regarding `CN[C@@H](C)C(=O)N[C@H]1CN(C(=O)CC(C)C)CC[C@H]2CC[C@@H](C(=O)NC(c3ccccc3)c3ccccc3)N2C1=O`, the Potency entry in assay [1], in assay [2], in assay [3], in assay [4], in assay [5] and in assay [6] was “inactive” in each case. Moreover, the Potency result in assay [7] and in assay [8] was “inactive” each time.
`CC(C)(C(=O)NCC(F)(F)C(F)(F)F)C(=O)N[C@@H]1C(=O)Nc2ccccc2-c2ccccc21`: the Potency entry in assay [1], in assay [2], in assay [3], in assay [4] and in [6] was “inactive” throughout.
As to `CC(=NNC(=S)N1CCC1)c1ccccn1`, the Potency entry in assay [1], in assay [2], in [4] and in [6] was “inactive” each time.
With `CO[C@H]1C(=O)[C@]2(C)[C@@H](OC)C[C@H]3OC[C@@]3(OC(C)=O)[C@H]2[C@H](OC(=O)c2ccccc2)[C@]2(O)C[C@H](OC(=O)[C@H](O)[C@@H](NC(=O)OC(C)(C)C)c3ccccc3)C(C)=C1C2(C)C`, the Potency in assay [9] and in [4] was 0.0165 µM (active) each time. The Potency entry in [3] and in assay [6] was “inactive” each time.
In the case of `CCCCC1C(=O)N(c2ccccc2)N(c2ccccc2)C1=O`, the Potency entry in assay [10], in assay [11] and in assay [6] was “inactive” in each case. The molecule was called inactive in assay [12].
Regarding `CO[C@H]1C[C@@H]2CC[C@@H](C)[C@@](O)(O2)C(=O)C(=O)N2CCCC[C@@H]2C(=O)O[C@H]([C@H](C)C[C@@H]2CC[C@H](OCCO)[C@H](OC)C2)CC(=O)[C@H](C)C=C(C)[C@@H](O)[C@@H](OC)C(=O)[C@H](C)C[C@H](C)C=CC=CC=C1C`, the Potency result in assay [1], in [2], in assay [3] and in assay [5] was “inactive” in each case.
`COc1cccc(-c2cc(=O)c3ccccc3o2)c1N`: the Potency in [1] is 465 nM (active). Also, the Potency result in assay [2], in [4], in assay [11] and in assay [6] was “inactive” throughout. Moreover, the molecule was called inactive in assay [12].
Consider `CCN1CCC[C@H]1CNC(=O)c1cc(S(N)(=O)=O)ccc1OC`, for which the Potency result in [10], in assay [11], in assay [6], in [7] and in assay [8] was “inactive” in each case. Also, the molecule was called inactive in [12].
In the case of `O=C(NCc1ccncc1)C12C[C@H]3C[C@@H](C1)CC(c1ccc(Cl)cc1)(C3)C2`, the figures for the Potency in assay [9] and in assay [4] were 14.7 µM (active) and 13.1 µM (active), respectively. Besides, the Potency entry in assay [2], in assay [5] and in assay [6] was “inactive” each time.
As to `COC(=O)[C@@H]1[C@H]2C[C@H]3c4[nH]c5ccccc5c4CCN3C[C@@H]2CC[C@@H]1O`, the Potency in assay [10] was 79.4 µM (active). For the same molecule, the Potency entry in assay [11], in assay [6], in assay [7] and in assay [8] was “inactive” each time. Besides, the molecule was classed as inactive in assay [12].
On to `CC(=O)CCCCn1c(=O)c2c(ncn2C)n(C)c1=O`, for which the Potency result in assay [10], in [11], in [6], in assay [7] and in assay [8] was “inactive” in each case. Further, the molecule was classed as inactive in [12].
